High-throughput results (PubChem BioAssay)
Pf apPOL block – Pf-apPOL DNA polymerase inhibition. Recombinant Pf-apPOL, molecular beacon fluorescence, 1.5 h. inhibition, % at 10 µM. 0.25% of 210,000 active. AID 1794808
mHTT CaM bind – inhibitors of human mutant huntingtin-calmodulin interaction. P42858. 3.6% of 190,000 active. AlphaScreen His-mHTT/GST-CaM binding, luminescence. inhibition, % at 15 µM;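 note: 0% = both proteins with DMSO and 100% = one protein alone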
Active calls of the source: *; . = no result shown; + = active, no number. In the library only some 3.5% were active in any assay of this set; here they are far more common. Cut-off read from the data, not from the text of the source: active = inhibition above about 50%; inactive = the rest.

SMILES	Pf apPOL block	mHTT CaM bind
Nc1ccc(-c2nc3ccccc3n2CCCOc2ccccc2)cc1	12	51*
CC1=CC(=NC(=NS(=O)(=O)c2ccc(C)cc2)c2ccccc2)C(C)=CC1=O	-1	59*
Cc1ccc(C2CC(c3ccc(Cl)cc3)n3ncnc3N2)cc1 (stereo unspecified)	-8	20
O=C(c1ccc(F)cc1F)N1CCC2(CC1)OCCS2	-2	-6
O=c1c2ccccc2nc(/C=C/c2cc(Br)ccc2O)n1CCCO	16	76*
CCc1ccccc1NC(=O)C1CCN(C(=O)c2cc3ccsc3[nH]2)CC1	5	12
CC1C(=O)N(Cc2cn(Cc3ccco3)nn2)CCS(=O)(=O)N1Cc1ccc(-c2ccncc2)cc1 (stereo unspecified)	9	30
CC(C)CC1C(=O)N(Cc2cn(CCC3OCCCO3)nn2)CCS(=O)(=O)N1Cc1ccc(-c2ccc(Cl)c(Cl)c2)cc1 (stereo unspecified)	-4	60*
COc1ccc(C)cc1NC(=O)N1CC2CCCN2c2ccccc21 (stereo unspecified)	0	83*
Cn1nc(COc2ccccc2)c2c1CCN(Cc1ccoc1)C2	2	67*
COCCCNC(=O)N1CCCC1c1ccc(Cl)cc1 (stereo unspecified)	-2	-6
COc1ccc(C(=O)Oc2cc(C)[nH]c(=O)c2[N+](=O)[O-])c(OC)c1	1	56*
Cc1cc(OCC(=O)NN)ccc1Cl	0	-5
COc1cc(Cl)c(C)cc1NC(=O)c1cccnc1	97*	-5
CCn1c2ccccc2c2nnc(SCC(=O)Nc3ccc([N+](=O)[O-])cc3)nc21	5	4
O=C1CCC[C@@H]2C[C@@]3(C[C@@H]4CCN1[C@H]24)Nc1cc([N+](=O)[O-])ccc1NC3=NC1CCCCC1	-3	51*
CCOC(=O)COc1cccc2c(=O)n(CC(=O)NCCc3ccccc3)ccc12	-7	5
Cc1nc(C)c(C(=O)Nc2ccccc2NC(=O)c2cccs2)s1	-4	-6
Cc1ccc(C)c(CN2C(=O)NC3(CCN(C(=O)Cc4ccc(Cl)cc4)CC3)C2=O)c1	-4	58*
Cc1ccnc2c1ccc1cccnc12	.	100*
COc1ccc(S(=O)(=O)c2cc(O)ccc2O)cc1	.	-7
Cc1cc(C)c(NC(=O)CN(C)S(=O)(=O)c2ccc3[nH]c4c(c3c2)CCCC4)c(C)c1	-4	38
Cc1ccc2[nH]c(O)c(C(=O)C(=O)Nc3ccccc3)c2c1	-2	0
CC1CCN(S(=O)(=O)c2ccc(C(=O)Nc3nc4c(s3)Cc3ccccc3-4)cc2)CC1	-10	10
c1cc(-c2noc(COC3CCCN(Cc4ccoc4)C3)n2)ccn1 (stereo unspecified)	-1	-9
SMILES	Pf apPOL block	mHTT CaM bind
Cc1cc(C)nc(SCc2ccc(C(=O)O)o2)n1	-3	3
CCCCN(C)CCCNC(=O)CC(C(=O)N1CCc2ccccc21)n1ccnc1 (stereo unspecified)	-14	-3
O=C(NCCC1=CCCCC1)c1ccnc(N2CCNC(c3ccccc3)C2)c1 (stereo unspecified)	-6	37
O=C(COc1ccc(Cl)cc1Cl)Nc1nnc(Cc2ccc3c(c2)OCO3)o1	-207	92*
COc1cc(/C=C2/C(=O)N(c3cccc(Cl)c3)N=C2C)cc(Br)c1O	-2	78*
Cc1ccc(-c2nnc(N3CCC(C(=O)NCc4ccccc4)CC3)o2)cc1	-2	6
Cc1cccc([C@H]2[C@@H]3C=CC(C)C[C@@H]3C(=O)N2Cc2ccccc2)c1 (stereo partly specified)	-7	66*
COc1nn(C)cc1C(=O)Nc1nnc(-c2ccco2)o1	0	-5
O=C(O)CSc1nnc2n1-c1ccc(Cl)cc1NN2	76*	.
CC(=O)C1=C(O)C(=O)N(c2ccccn2)C1c1ccc([N+](=O)[O-])cc1 (stereo unspecified)	2	2
Cc1ccc(C2=NC(=O)/C(=C\c3cc4c(cc3Br)OCO4)S2)cc1	-7	2
CC1(C)Cc2c(sc3nc(NN)nc(NN)c23)CO1	-2	100*
CCc1cc2c(=O)c(-c3nc4ccccc4n3C)c(C(C)(C)C)oc2cc1O	3	-6
Cc1ccc(C2C3=C(Nc4ncnn42)c2ccccc2OC3c2ccc(F)cc2)cc1 (stereo unspecified)	-5	51*
COc1ccc(-c2noc(C3CCN(CC(=O)Nc4cccc(C)c4)CC3)n2)cc1	0	10
COc1ccc2oc(=O)c(C(=O)NC(C)c3ccccc3)cc2c1 (stereo unspecified)	2	-1
COc1ccc(C(=O)O/N=C2\C=C(C(C)C)C(=O)C=C2C)cc1Br	3	+
Cc1cc(C)nc(SCC(=O)NCc2ccco2)n1	1	-6
O=C(c1cc(F)c(F)cc1Cl)N1CCN(c2ccc([N+](=O)[O-])c(N3CCCCC3)c2)CC1	-2	5
CN1C2=NCCN2C(=O)c2cc(Cl)ccc21	-5	.
O=C(Nc1ccc2nsnc2c1)C1CC1	-1	-5
CNS(=O)(=O)c1ccc(NC(=O)c2ccc(Cn3cc(Cl)cn3)o2)cc1	-7	-1
COc1ccccc1N1CCN(C(=O)COc2cc(C)c(Br)c(C)c2)CC1	-5	56*
CC(C)Cn1c(CC2CCN(C(=O)c3cc(F)ccc3F)C2)nc2cccnc21 (stereo unspecified)	2	9
Nc1c(C(=O)O)sc2nc3c(cc12)CCCC3	.	-4
SMILES	Pf apPOL block	mHTT CaM bind
CCCCC1(CO)C(=O)N(c2ccccc2)N(c2ccccc2)C1=O	-12	.
O=C(O)CCn1c2c(sc1=O)C1c3ccccc3OCC1CS2 (stereo unspecified)	1	26
COC(=O)[C@@H]1[C@H]2C[C@H]3c4[nH]c5ccccc5c4CCN3C[C@@H]2CC[C@@H]1O	-9	.
CC(Oc1ccccc1)C(=O)Nc1cccc([N+](=O)[O-])c1 (stereo unspecified)	0	-4
COc1cc(N2CN=c3s/c(=C\C=C\c4ccccc4)c(=O)n3C2)cc(OC)c1OC	-6	55*
Cc1cccn2c(=O)c3cc(C(=O)NC(C)c4ccccc4)c(=N)n(Cc4ccco4)c3nc12 (stereo unspecified)	4	51*
CC(C)c1ccccc1NC(=O)Cc1csc(Nc2ncccn2)n1	-3	2
O=C(Cn1ccc2c(=O)[nH]ccc21)Nc1cccc(Cl)c1	79*	21
Cc1[nH]c2ccccc2c1C(c1ccncc1)N1CCC(C)CC1 (stereo unspecified)	-4	22
COc1ccc2c(c1)C(C)(C)C1(C=Cc3cc([N+](=O)[O-])ccc3O1)N2C (stereo unspecified)	-2	70*
CCCCC[C@H]1CN(CCCC)C(=O)[C@@H]1CC(=O)NCc1ccccc1	-10	12
COc1ccc(NC(=O)C2=C(C)NC(=O)NC2c2ccc(OC)cc2OC)c(OC)c1 (stereo unspecified)	1	73*
Cc1cccc(-n2nnc(C(=O)NCc3ccco3)c2N)c1	0	4
COc1cccc(CNCc2ccccc2[N+](=O)[O-])c1OC	-3	5
Cc1ccc(NC(=O)N2CCn3cccc3C2Cc2ccccc2)cc1 (stereo unspecified)	-4	10
CC1CCN(C(=O)c2cc3c(s2)CCC(C(=O)N2CCN(C)CC2)C3)CC1 (stereo unspecified)	-4	3
